The results in this text go back to PubChem BioAssay.

Test [1] has as its system Plasmodium falciparum Sir2 (PF13_0152, Sir2A). Briefly: pfSir2 binders on small-molecule microarrays, primary screen, biochemical, small-molecule microarray, 635 nm fluorescence (AID 1098).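 Further: score merges spot fluorescence intensity with its signal-to-noise ratio.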 Particulars: small-molecule microarray binding, fluorescence 635 nm; higher = more signal.
A short description of test [2]: small-molecule microarray binders of probe aDKK1, primary screen, biochemical, biotinylated probe, 635/667 nm fluorescence (AID 1099).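 Further: score merges 667nm spot fluorescence with signal to noise across triplicate slides.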 Particulars: higher = more signal.
A short description of test [3]: small-molecule microarray binders of probe aCHRDL2, primary screen, biochemical, biotinylated probe, 635/667 nm fluorescence (AID 1100). Particulars: higher = more signal.
Test [4] is described as follows: splicing luciferase reporter signal modulators, primary screen, spliceosome inhibition project, cell-based, HEK293, splice +/- reporter (AID 1101).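 Further: HEK293 cells carrying a splicing-competent luciferase reporter gene; test concentration not given here.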 The conditions noted are these: luminescence, 24 h, higher = more signal, called active from +8 up or from −8 down. For orientation: In a reporter assay the amount or activity of a reporter protein is the signal.
Test [5] has as its target Fibroblast growth factor 10 (Homo sapiens) (UniProt O15520). Nature of the test: FGF10 binders on small-molecule microarrays, primary screen, biochemical, small-molecule microarray, 635 nm fluorescence (AID 1102). The conditions noted are these: FGF10 binding, fluorescence 635 nm, higher = more signal.
Test [6] deals with glycogen synthase kinase-3 (GSK3A per assay name; protocol says GSK3B). Briefly: GSK3 binders on small-molecule microarrays, primary screen, biochemical, small-molecule microarray, 635 nm fluorescence, GSK3A (AID 1103). Further: the record names both GSK3A and GSK3B. Particulars: small-molecule microarray binding, fluorescence 635 nm; higher = more signal.
Test [7] has as its target Epidermal growth factor receptor (Homo sapiens) (UniProt P00533). Nature of the test: EGFR binders on small-molecule microarrays, primary screen, biochemical, small-molecule microarray, 635 nm fluorescence (AID 1104).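 Further: score merges 667 nm emission intensity with spot signal to noise over triplicate slides.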 Particulars: EGFR binding, higher = more signal.
Test [8] deals with Follistatin-related protein 3 (Homo sapiens) (UniProt O95633). Nature of the test: FSTL3 binders on small-molecule microarrays, primary screen, biochemical, small-molecule microarray, 635 nm fluorescence (AID 1105).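 Further: score merges emission near 667 nm and signal to noise per printed spot across three slides.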 Particulars: FSTL3 binding, higher = more signal.
For test [9], the target named is Dickkopf-related protein 1 (Homo sapiens) (UniProt O94907). Nature of the test: DKK1 binders on small-molecule microarrays, primary screen, biochemical, small-molecule microarray, 635 nm fluorescence scan (AID 1106).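 Further: score merges emission near 667 nm with signal to noise over three replicate slides.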 Particulars: DKK1 binding, higher = more signal.
Test [10] deals with Inhibin beta A chain (activin A). Briefly: INHBA (activin A) binders on microarrays, primary screen, biochemical, small-molecule microarray, 635 nm fluorescence scan (AID 1107).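 Further: mouse activin A protein probed at 4.33 µg/mL on printed slides; score merges bound-protein fluorescence near 667 nm with spot signal-to-noise.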 Particulars: small-molecule microarray binding, higher = more signal.
The subject of test [11] is Human papillomavirus type 1a protein E7 (residues 44-93). Briefly: HPV1a E7 fragment binders on microarrays, primary screen, biochemical, small-molecule microarray, residues 44-93, 635 nm fluorescence (AID 1108).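 Further: E7 fragment applied at 1 µg/mL in TBST for 1 h at 4 C; score combines spot fluorescence with its signal to noise ratio.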 Particulars: small-molecule microarray binding, fluorescence 635 nm; higher = more signal.
Test [12] can be described thus: modulators of HCV replicon luciferase signal, primary screen, HCV replication inhibitor project, Huh7 cells, luciferase reporter (AID 1109).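 Further: huh7 hepatoma cells harbouring a luciferase neomycin HCV replicon reporter; luciferase luminescence as measure of HCV replicon replication; test concentration not given here.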 The conditions noted are these: 48 h, higher = more signal. (In antiviral work, replicon cells carry a viral genome segment that copies itself.)
Test [13] addresses Left-right determination factor 2 (Homo sapiens) (UniProt O00292). Nature of the test: LEFTY2 binders on small-molecule microarrays, primary screen, biochemical, small-molecule microarray, 635 nm fluorescence scan (AID 1110). Particulars: LEFTY2 binding, higher = more signal.
The target in test [14] is Calmodulin-1 (Homo sapiens) (UniProt P0DP23). Briefly: CALM1 binders on microarrays, EGTA buffer, profiling panel, biochemical, small-molecule microarray, Cy5-labelled CALM1 (AID 1111).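 Further: labelled calmodulin applied in Tris saline Tween buffer holding calcium plus EGTA and DTT.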 The conditions noted are these: Cy5-CALM1 binding fluorescence, higher = more signal.
The target is the same in test [15]. Briefly: calcium-bound CALM1 binders on microarrays, profiling panel, artefact control for SMM control-protein annotation, biochemical, small-molecule microarray, Cy5-labelled CALM1, plus calcium (AID 1112).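 Further: score merges spot fluorescence with signal to noise from triplicate slides.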 Particulars: Cy5-CALM1 binding fluorescence, higher = more signal.
A short description of test [16]: small-molecule microarray binders of probe aWnt5a, primary screen, biochemical, biotinylated probe, 635/667 nm fluorescence (AID 1113).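 Further: score merges 667 nm fluorescence intensity with signal-to-noise per printed feature.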 Particulars: higher = more signal.
Test [17] can be described thus: small-molecule microarray binders of probe aShh, primary screen, biochemical, biotinylated probe, 635/667 nm fluorescence (AID 1114).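 Further: probe is biotin-labelled aShh protein from a stem cell growth factor screen; measures binding of labelled protein to compounds printed on the slide; score merges feature fluorescence at 667 nm with signal-to-noise.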 The conditions noted are these: higher = more signal.
Test [18] is described as follows: small-molecule microarray binders of probe aNog, primary screen, biochemical, biotinylated probe, 635/667 nm fluorescence (AID 1115).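 Further: probe is biotinylated aNog protein used at 0.15 µg/mL for 1 h at 4 C; z-score combines 667 nm fluorescence of each spot with its signal to noise.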 The conditions noted are these: higher = more signal.
Test [19] addresses Torsin-1A-interacting protein 1 (Homo sapiens) (UniProt Q5JTV8). Nature of the test: LAP1 binders from COS7 cell lysate, primary screen, small-molecule microarray, 635/667 nm fluorescence (AID 1116). Particulars: COS7-hLAP1 lysate binding, 635 nm fluorescence, higher = more signal.
Test [20] deals with Alpha-bungarotoxin (Bungarus multicinctus) (UniProt P60615). Nature of the test: alpha-bungarotoxin binders on microarray, profiling panel, artefact control for SMM control protein annotation, biochemical, small-molecule microarray, Alexa647 label, 635/667 nm fluorescence (AID 1117). Particulars: alpha-BTX-A647 binding fluorescence, higher = more signal.

Activity calls are given as the source filed them.

Torsin-1A-interacting protein 1 (Homo sapiens), sequence (Q5JTV8 whole entry, looked up): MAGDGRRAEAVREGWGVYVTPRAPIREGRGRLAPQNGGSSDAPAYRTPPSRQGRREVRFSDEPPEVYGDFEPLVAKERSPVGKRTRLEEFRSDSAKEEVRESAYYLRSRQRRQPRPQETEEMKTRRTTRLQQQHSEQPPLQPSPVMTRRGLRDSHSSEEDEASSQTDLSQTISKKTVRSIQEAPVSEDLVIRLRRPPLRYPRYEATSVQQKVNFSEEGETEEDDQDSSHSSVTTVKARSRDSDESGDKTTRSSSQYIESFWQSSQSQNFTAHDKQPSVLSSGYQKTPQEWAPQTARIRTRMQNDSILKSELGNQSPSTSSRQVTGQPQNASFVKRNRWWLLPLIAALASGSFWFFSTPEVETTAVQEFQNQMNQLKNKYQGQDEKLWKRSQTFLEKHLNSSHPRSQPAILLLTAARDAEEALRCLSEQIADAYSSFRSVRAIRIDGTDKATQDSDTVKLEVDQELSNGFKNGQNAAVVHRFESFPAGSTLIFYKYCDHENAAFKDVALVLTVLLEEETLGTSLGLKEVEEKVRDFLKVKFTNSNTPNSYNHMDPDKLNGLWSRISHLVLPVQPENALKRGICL
Follistatin-related protein 3 (Homo sapiens), sequence (O95633 whole entry, looked up): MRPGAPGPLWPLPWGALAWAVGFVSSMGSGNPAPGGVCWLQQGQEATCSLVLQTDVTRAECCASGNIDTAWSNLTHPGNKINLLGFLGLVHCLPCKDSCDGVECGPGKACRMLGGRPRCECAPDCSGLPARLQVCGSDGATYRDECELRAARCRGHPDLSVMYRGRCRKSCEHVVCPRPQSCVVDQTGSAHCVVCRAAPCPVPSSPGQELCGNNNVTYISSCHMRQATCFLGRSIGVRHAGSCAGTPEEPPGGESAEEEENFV
Dickkopf-related protein 1 (Homo sapiens), sequence (O94907 whole entry, looked up): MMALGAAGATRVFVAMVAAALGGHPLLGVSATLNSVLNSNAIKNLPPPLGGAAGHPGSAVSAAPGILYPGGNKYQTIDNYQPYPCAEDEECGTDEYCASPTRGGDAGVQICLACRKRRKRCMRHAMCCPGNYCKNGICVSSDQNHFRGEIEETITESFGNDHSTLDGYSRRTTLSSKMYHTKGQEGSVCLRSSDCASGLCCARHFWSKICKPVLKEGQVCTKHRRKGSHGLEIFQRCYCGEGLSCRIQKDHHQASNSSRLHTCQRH
Left-right determination factor 2 (Homo sapiens), sequence (O00292 whole entry, looked up): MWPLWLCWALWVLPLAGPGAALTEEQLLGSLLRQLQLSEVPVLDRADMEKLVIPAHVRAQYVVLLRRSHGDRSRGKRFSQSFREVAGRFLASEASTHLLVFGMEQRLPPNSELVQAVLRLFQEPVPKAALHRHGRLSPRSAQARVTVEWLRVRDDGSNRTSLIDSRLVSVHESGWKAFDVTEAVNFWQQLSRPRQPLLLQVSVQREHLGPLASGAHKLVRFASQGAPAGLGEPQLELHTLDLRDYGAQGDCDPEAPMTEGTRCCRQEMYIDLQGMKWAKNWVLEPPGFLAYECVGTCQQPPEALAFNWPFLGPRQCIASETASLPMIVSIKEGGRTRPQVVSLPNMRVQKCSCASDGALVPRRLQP
Alpha-bungarotoxin (Bungarus multicinctus), sequence (P60615 whole entry, looked up): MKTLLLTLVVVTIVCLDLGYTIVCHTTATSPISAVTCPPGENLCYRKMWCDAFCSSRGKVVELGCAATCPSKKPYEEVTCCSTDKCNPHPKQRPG
Epidermal growth factor receptor (Homo sapiens), sequence (P00533 whole entry, looked up): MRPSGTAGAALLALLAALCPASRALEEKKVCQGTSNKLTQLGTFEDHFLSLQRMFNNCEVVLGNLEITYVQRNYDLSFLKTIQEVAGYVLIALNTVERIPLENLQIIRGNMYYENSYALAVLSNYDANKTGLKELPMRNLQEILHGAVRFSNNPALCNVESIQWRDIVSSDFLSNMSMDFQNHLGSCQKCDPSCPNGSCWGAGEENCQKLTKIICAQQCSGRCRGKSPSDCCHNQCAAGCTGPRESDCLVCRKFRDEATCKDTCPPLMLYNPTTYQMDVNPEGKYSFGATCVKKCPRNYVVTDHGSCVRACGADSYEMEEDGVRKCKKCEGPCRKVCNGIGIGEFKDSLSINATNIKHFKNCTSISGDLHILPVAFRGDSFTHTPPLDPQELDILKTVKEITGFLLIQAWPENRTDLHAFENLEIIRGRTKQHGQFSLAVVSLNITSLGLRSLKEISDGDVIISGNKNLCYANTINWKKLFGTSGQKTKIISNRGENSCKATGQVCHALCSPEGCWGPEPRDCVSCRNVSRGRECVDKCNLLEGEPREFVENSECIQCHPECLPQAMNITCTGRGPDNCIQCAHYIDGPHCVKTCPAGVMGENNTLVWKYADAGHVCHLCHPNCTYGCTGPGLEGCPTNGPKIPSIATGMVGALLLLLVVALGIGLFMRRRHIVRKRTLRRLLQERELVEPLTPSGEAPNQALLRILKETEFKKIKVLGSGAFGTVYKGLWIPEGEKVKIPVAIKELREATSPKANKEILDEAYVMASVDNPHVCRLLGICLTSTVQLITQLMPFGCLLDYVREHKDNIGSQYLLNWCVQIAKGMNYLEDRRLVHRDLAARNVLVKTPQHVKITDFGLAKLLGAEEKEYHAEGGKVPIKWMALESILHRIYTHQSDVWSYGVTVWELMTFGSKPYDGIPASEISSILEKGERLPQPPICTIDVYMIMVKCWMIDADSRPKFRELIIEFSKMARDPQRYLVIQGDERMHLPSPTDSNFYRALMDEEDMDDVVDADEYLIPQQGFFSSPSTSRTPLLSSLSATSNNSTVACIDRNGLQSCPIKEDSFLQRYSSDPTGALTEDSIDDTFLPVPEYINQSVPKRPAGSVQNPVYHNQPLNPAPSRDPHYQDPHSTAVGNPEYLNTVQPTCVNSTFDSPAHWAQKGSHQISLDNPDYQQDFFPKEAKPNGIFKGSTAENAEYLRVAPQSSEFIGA
Fibroblast growth factor 10 (Homo sapiens), sequence (O15520 whole entry, looked up): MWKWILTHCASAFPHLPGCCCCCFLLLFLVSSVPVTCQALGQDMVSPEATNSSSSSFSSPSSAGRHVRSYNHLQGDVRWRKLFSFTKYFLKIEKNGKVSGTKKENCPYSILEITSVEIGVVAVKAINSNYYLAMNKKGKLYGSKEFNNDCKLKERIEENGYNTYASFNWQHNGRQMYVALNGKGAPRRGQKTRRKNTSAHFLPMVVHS

For `CC(C)C(O)C1C=CC2C(=O)N(c3ccccc3)C(=O)C2N1Nc1ccc(C#N)cc1` (stereo not given), the composite z-score worked out at 1.08 in test [1]; 1.27 in test [2]; 1.26 in test [3]; 1.17 in test [5]; 0.681 in [6]; 0.0839 in test [7]. The composite z-score was 1.22 in test [8]; -0.512 in test [9]; 0.942 in test [10]; 0.931 in test [11]; 1.11 in [13]; 0.875 in [14]. Moreover, the composite z-score in [15] was 0.717; in [16], -0.0522; in test [17], -0.452; in test [18] it was 0.843; in test [19], 0.892; in [20] it was 1.36. The results for the z-score in test [4] and in test [12] were 0.251 (inactive) and 0.993, respectively.
For `COCC(=C=CC[C@@H](O)c1ccc(CO)o1)CCO`, the composite z-score was 0.772 in test [1]; -0.239 in [2]; -0.181 in test [3]; 1.26 in test [5]; 0.0348 in test [6]; 0.614 in test [7]. The composite z-score in test [8] was 0.574; in [9], 0.618; in [10], 0.839; in test [11], -0.494; in test [13], 0.744; in [14], -0.699. Also, the composite z-score in test [15] is -0.662; in [16], -0.124; in test [17], -0.217; in test [18] it was -0.387; in test [19], 2.23; in test [20] it was -0.0933. The z-score in [4] is -2.32 (inactive); in [12] it was -0.711.
Turning to `CCN(CC)c1ccc(N2CC=CC34O[C@@H]5/C=C\CCCOC(=O)C5[C@H]3C(=O)N(C(CO)C(C)C)[C@@H]4C2=O)cc1` (stereo not given in full), the composite z-score in [1] was 1.23; in test [2], -0.252; in test [3], -0.0922; in test [5], -0.711; in test [6], -0.748; in test [7], -1.05. Further, the composite z-score in test [8] was -0.8; in test [9], -0.681; in test [10], 1.11; in test [11], -0.22; in test [13], -0.393; in test [14], -0.956. Besides, the composite z-score was -1.15 in test [15]; -0.0758 in test [16]; -0.221 in [17]; -0.164 in [18]; -0.0861 in test [19]; -0.692 in test [20]. Also, the z-score is 0.167 (inactive) in test [4] and -0.132 in [12].
As for `CC(C)C(=C=CC[C@H](O)c1cccc(OCCO)c1)C[C@H](O)COCc1ccccc1`, the composite z-score in test [1] is 0.845; in test [2], -0.27; in test [3], -0.154; in [5], 0.876; in test [6], -0.376; in test [7], -0.379. The composite z-score in test [8] was -0.0234; in [9] it was 0.116; in test [10], 0.405; in [11], 0.0677; in [13], -0.0641; in test [14] it was -0.53. The composite z-score in [15] is -0.981; in test [16], -0.096; in test [17] it was 0.0062; in test [18] it was 0.0308; in test [19], 1.14; in test [20] it was 0.0589. The z-score in [4] is 0.102 (inactive); in test [12] it was -0.285.
Regarding `O=C1[C@]2(CO)C=C(Br)[C@@H](C[C@@H]2c2ccccc2)[C@@]12CO2`, the composite z-score in test [1] was 0.628; in [2], 0.0144; in [3], 0.0065; in [5] it was 0.208; in test [6] it was -0.626; in test [7] it was -0.135. Moreover, the composite z-score in test [8] is 0.419; in test [9], 0.357; in test [10], 0.263; in test [11] it was -0.728; in [13] it was 0.218; in test [14] it was -0.567. Also, the composite z-score in test [15] was -0.322; in test [16], -0.0165; in test [17] it was -0.221; in test [18], -0.158; in [19], -0.563; in test [20], -0.0487. Moreover, the values for the z-score in [4] and in test [12] were 0.359 (inactive) and -3.08, respectively.
With `CCC[C@@H]1C=C(C(=O)O)[C@H](c2ccc(C)cc2)N1S(=O)(=O)c1ccc(C)cc1`, the composite z-score in test [1] was 0.706; in [2], 0.36; in test [3], 0.817; in test [5], 0.74; in [6] it was 0.415; in [7] it was -0.278. The composite z-score in test [8] is 0.192; in test [9] it was -0.435; in test [10], 0.71; in test [11] it was 1.36; in test [13], -0.442; in [14] it was 0.665. In addition, the composite z-score in [15] is 0.0233; in test [16] it was -0.0819; in test [17], 0.0815; in test [18] it was 0.582; in [19], 0.959; in [20] it was 1.45. Moreover, the z-score in test [4] was 1.04 (inactive); in test [12], 0.641.
